Resorufin fluor: qHTS Assay for Spectroscopic Profiling in Resorufin Spectral Region; Compound fluorescence, resorufin region 547/598 nm, buffer; stronger effect = higher value; AID 588, 2007; max dye-equivalent concentration, M; hit rate 0.04% among 59,000
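Intrinsic fluorescence profiled in the resorufin window (ex 547 nm, em 598 nm) after 15 min at room temperature in pH 8.0 Tris buffer (100 mM); responses normalized against a six-point resorufin standard series as dye-equivalent concentration.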
Fluorescein fluor: qHTS Assay for Spectroscopic Profiling in Fluorescein Spectral Region | Compound autofluorescence, 480/540 nm, fluorescein-equivalent; stronger effect = higher value | max fluorescein-equivalent concentration, M | hit rate 0.91% among 59,000; in the data active = max fluorescein-equivalent concentration above about 10 nM; inconclusive = between about 1.1 nM and that limit
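Tris 100 mM pH 8.0; 15 min RT; CCD read, ex 480/em 540 nm. Output: fluorescein-equivalent concentration per compound concentration, from six-point dye series on each plate.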
A647 autofl: qHTS Assay for Spectroscopic Profiling in A647 Spectral Region. AID 592, 2007. 59,000 tested, under 10 active. max dye-equivalent concentration, M. Compound fluorescence, A647 channel (570/671 nm), Tris buffer;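 note: values scaled relative to a standard on each plate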
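Spectral profiling of library compounds in pH 8.0 Tris: 15 min room-temperature incubation, single ex/em pair (570/671 nm), response normalized to Alexa 647 equivalents.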
Texas Red fluor: qHTS Assay for Spectroscopic Profiling in Texas Red Spectral Region; Compound fluorescence, Texas Red channel, 547/618 nm; stronger effect = higher value; max dye-equivalent concentration, M; hit rate 0.06% among 59,000; AID 587, 2007; in the data active = max dye-equivalent concentration above about 10 nM; inconclusive = between about 1.1 nM and that limit
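Dye-equivalent concentrations come from scaling compound signal (ex 547, em 618 nm) to six Texas Red standard concentrations run on every plate, after 15 min room-temperature incubation in pH 8.0 Tris (100 mM).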
A488 fluor: qHTS Assay for Spectroscopic Profiling in A488 Spectral Region. max dye equivalency, M. compound autofluorescence, A488 spectral region, dye equivalency; Compound Type: qHTS ECL - MLSMR. hit rate 0.1% among 59,000
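Compounds pin-transferred into 100 mM Tris buffer, pH 8.0, incubated 15 min at room temperature, then imaged with 480 nm excitation/540 nm emission filters. Fluorescence converted to Alexa 488 dye-equivalent concentration via an on-plate six-point A488 standard curve.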
Rhodamine autofl: qHTS Assay for Spectroscopic Profiling in Rhodamine Spectral Region | Rhodamine-region fluorescence, 547/598 nm, Tris buffer; stronger effect = higher value | max dye-equivalent concentration, M | hit rate 0.05% among 59,000; in the data active = max dye-equivalent concentration above about 11 nM; inconclusive = between about 1.1 nM and that limit
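Intrinsic compound fluorescence, ex 547 / em 598 nm, CCD imager. Tris 100 mM pH 8.0; 15 min RT. Output = rhodamine dye-equivalent concentration at each compound concentration.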
Starred values were filed as active, the others as inactive; i = inactive; ? = inconclusive; ! = not confirmed by another sample. The list is not random: actives were taken first. Their share in the collection is about 0.9%. Unless noted, the rule behind the calls is not given here.

SMILES	Resorufin fluor	Fluorescein fluor	A647 autofl	Texas Red fluor	A488 fluor	Rhodamine autofl
CCN1CC=C2C(C#N)=C(N)C(C#N)(C#N)C(c3cc(Cl)ccc3Cl)C2C1 (stereo not given)	i	2.4e-08M*	5.2e-08	i	i	i
COc1cccc(C2=CC(c3ccccc3)n3ncnc3N2)c1 (stereo not given)	i	?	6.1e-09	i	i	i
C[C@H](O)C(=O)C1=Nc2c(nc(N)[nH]c2=O)NC1	i	4e-08M*	9.6e-09	?	?	i
COc1ccc(CNC(=O)C(C#N)c2nc3ccccc3nc2N2CCN(C)CC2)cc1 (stereo not given)	i	i	1.5e-09	i	i	i
NC(=O)c1cc2ccc(O)cc2oc1=Nc1ccccc1	i	?	2.5e-08	i	i	i
O=c1c2ccccc2c(/C=N/n2cnnc2)c(O)n1-c1ccccc1F	i	1.3e-08M*	2.8e-09	i	i	i
COc1ccccc1CN1CC[C@@]2(CCCN(C(=O)c3ccncc3)C2)C1	i	i	3.9e-09	i	i	i
CCOC(=O)c1cnn2c(C(F)(F)F)cc(-c3ccco3)nc12	i	i	1e-09	i	i	i
CC1CCCN(c2nc3ccccc3nc2C(C#N)C(=O)OC2CCCCC2)C1 (stereo not given)	i	1.4e-08M*	1e-08	?	i	i
COc1ccc2c(c1)c1c(C)c3cnccc3c(C)c1n2CCCN	i	i	1e-09	i	i	i
Cn1c(CN2CCC(C(N)=O)CC2)c(C#N)c2ccccc21	i	?	6.4e-08	?	i	i
COc1ccc(O)c(C(=O)c2cc(C#N)c(=O)n(-c3c(C)n(C)n(-c4ccccc4)c3=O)c2)c1	i	1.2e-07M*	1e-09	i	?	i
CCOC(=O)C1CCCN(c2nc3ccccc3nc2C(C#N)C(=O)OC(C)C)C1 (stereo not given)	i	2.3e-07M*	2.5e-08	i	1.4e-08M*	i
N#CC1=C(N)SC(N)=C(C#N)C1c1c(Cl)cccc1Cl	i	i	8e-09	i	i	i
CC[C@@]12CCCN3CCc4c(n(c5ccccc45)C(=O)C1)[C@H]32	i	1.2e-08M*!	1e-09	i	i	i
COc1ccc(CCNS(=O)(=O)c2ccc(C3CNC(=O)C3)cc2)cc1OC (stereo not given)	i	i	3.2e-09	i	i	i
CCCc1cc(COC)c(C#N)c(=O)[nH]1	i	i	1e-09	i	i	i
Cc1cc(N2CCOCC2)n2nc(-c3cccc(F)c3)cc2n1	i	1.1e-08M*	2.7e-09	i	i	i
Cc1ccc(-n2c3c(cc(C(=O)NC4CCSC4=O)c2=O)C(=O)CCC3)cc1 (stereo not given)	i	1.1e-08M*	1.7e-09	i	i	i
Cc1cc(-c2ccco2)n2c(nc3ccccc32)c1C#N	i	6e-08M*	1e-09	i	?	i
CCn1c(CSc2nccn2C)nc2cc(C(=O)O)ccc21	1.1e-08M*	1.1e-08M*	2.4e-08	2.7e-08M*	i	1.7e-08M*
C=CCn1c(=O)/c(=C/c2cc(OC)c(OC)c(OC)c2)s/c1=C(/C#N)c1nc2ccccc2n1C	i	2.8e-07M*	6.5e-08	i	1.5e-08M*	i
CCOC(=O)c1sc(SCC(=O)Nc2ccc(N(C)C)cc2)nc1N	i	i	1.5e-08	i	i	i
COc1ccc(CNC(=O)C(C#N)c2nc3ccccc3nc2N2CCCC2)cc1 (stereo not given)	i	3.5e-07M*	1e-09	i	2.1e-08M*	i
O=C1[C@@H]2C=CC=CC2=NC(=S)N1CCN1CCC(=C(c2ccc(F)cc2)c2ccc(F)cc2)CC1	i	?	4.9e-08	i	i	i
O=c1ccn([C@H]2O[C@H](CO)[C@@H](O)[C@@H]2O)c(=O)[nH]1	i	i	1e-09	i	i	i

Source: PubChem BioAssay (National Center for Advancing Translational Sciences (NCATS))
